According to PubChem BioAssay (NCI):
Values joined by “and” are separate entries in the source; they are usually repeats but may differ in a detail not shown here. Equal values may be shown once. Compounds without any hit were thinned out: in the full panel of roughly 79,000, 15% have a hit. Some structures have more than one record in an assay (separate samples or runs), and their calls can disagree. Active and inactive are the calls of the source. Rule as the data show it: active = growth inhibition above about 70%; inactive = the rest.

Assay: NCI Yeast Anticancer Drug Screen. Data for the rad50 strain (AID 155);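 also: 0% = growth of vehicle-only cultures of the same strain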
Settings: S. cerevisiae rad50 strain growth inhibition, stronger effect = higher value
Method: Growth inhibition of yeast strains with defined genetic alterations is measured as a screen for potential anti-cancer activity. Selected strains with alterations in DNA damage repair or cell cycle control were exposed to compounds and growth inhibition was measured relative to vehicle treated controls. The strain used in this assay is rad50

[1] = at 5.0 µM (retest, dose inferred, filed as 0.5)
[2] = at 50.0 µM (retest, dose inferred, filed as 5.0)

Structure (SMILES) | growth inhibition [1] | growth inhibition [2] | growth inhibition (at 50.0 µM)
CC(=O)C1Cc2ccccc2C1=O (stereo unspecified) | 4% (inactive) | 83% (active) | -9.4% (inactive)
O=C(c1ccc(O)c(Br)c1)c1ccc(O)c(Br)c1 | 43% (inactive) | 99% (active) | 28.7% (inactive)
O=C1C(=O)c2cc([N+](=O)[O-])ccc2-c2ccccc21 | 45% (inactive) | 97% (active) | 98.7% (active)
CC(C)(C)CC(C)(C)c1ccc(OCCOCCSC(=N)N)cc1 | 5% (inactive) | 99% (active) | 46.4% (inactive)
CC(CSc1n[nH]c(=S)s1)c1ccccc1 (stereo unspecified) | 7% (inactive) | 93% (active) | 97.1% (active)
O=C/C=C/c1ccc([N+](=O)[O-])cc1 | 24% (inactive) | 98% (active) | 80.4% (active)
CCN1CCCC(Nc2cc(C)nc(/N=C(/N)Nc3ccc(Cl)c(Cl)c3)n2)C1 (stereo unspecified) | 48% (inactive) | 96% (active) | 90% (active)
CN1CCc2cc3c(c4c2C1C(O)c1ccccc1-4)OCO3 (stereo unspecified) | 17% (inactive) | 32% (inactive) | 31.4% (inactive)
O=C1c2ccccc2C(=O)c2c(O)c(Cl)cc(O)c21 | 3% (inactive) | 20% (inactive) | 15.9% (inactive)
CC(C)=C1C=C2CC[C@@H]3[C@](C)(CCC[C@@]3(C)C(=O)O)[C@H]2CC1 | -1% (inactive) | 93% (active) | 88.3% (active)
Oc1ccc(Cl)cc1C(c1cc(Cl)ccc1O)C(Cl)(Cl)Cl | 99% (active) | 99% (active) | 99.5% (active)
COc1c(C)c2c(c(O)c1C/C=C(\C)CCC(=O)O)C(=O)OC2 | 31% (inactive) | 86% (active) | 85.3% (active)
Clc1ccc(/C=N/N=C/c2ccc(Cl)cc2)cc1 | – | – | -52.5% (inactive) and -17.1% (inactive)
Cn1cc(NC(=O)c2cc(NC(=O)c3cc(NC=O)cn3C)cn2C)cc1C(=O)NCCC(=N)N | – | – | 5.1% (inactive) and 89.8% (active)
O=c1oc2c(O)c(O)cc3c(=O)oc4c(O)c(O)cc1c4c23 | – | – | 25.8% (inactive) and 6.65% (inactive)
O=C1CCOC2=C1COC2=O | – | – | -30.7% (inactive) and 9.5% (inactive)
O=C(O)/C=C/C(=O)Nc1ccccc1 | – | – | -4.8% (inactive) and -26.8% (inactive)
